# Screens (PubChem BioAssay)
# Pf Dd2 inh: qHTS Primary assay for Inhibitors of Plasmodium falciparum Dd2 growth in vitro; P. falciparum Dd2 growth, SYBR Green, 72 h; Potency, µM (doses to about 28.9 µM), for inactives: at the highest dose activity, negative = inhibition, actives largely listed as inhibitors; 4.3% of 120,000 active; AID 1347417, 2020; active means well fitted inhibition curve with a large enough effect;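 further: plate controls were DMSO vehicle for no effect and reference drug for full effect; nearly all actives have a fitted effect of over 65% in size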
#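 Readout: SYBR Green fluorescence, 485 nm excitation, 535 nm emission, after ~16 h lysis at 37C. Before that, Dd2-infected red cells (2.5% hematocrit) grew 72 h with compound, 29 uM top final concentration.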
# * marks the source's active call; other numbers are inactive results; i = inactive; [ ] = another dose, or the depositor's remark. The full list was thinned out, with hits kept by preference. Potency means the concentration at half of the fitted maximal effect.
SMILES,Pf Dd2 inh
CCOc1cccc(-c2noc(-c3nnn4c3COC(c3ccc(Cl)cc3)C4)n2)c1 (configuration not stated),-16%
Cn1c(C(=O)N2CCCC2)cc2c1CCN(Cc1ccccc1)C2,-6%
COc1cc(-c2oc3ccc(C)cc3c(=O)c2O)cc(OC)c1OC,13µM*
O=C(Cn1c(=O)c2c(n1Cc1ccccc1)CN(Cc1ccccc1)CC2)NCc1ccc2c(c1)OCO2,-4%
Cn1cc(CN[C@H]2[C@H](O)[C@H](O)C[C@@H]2c2ccc(N3CCOCC3)nc2)cn1,34%[44.1 µM]
CCCN(CCC)CCCNC(=O)C1CCN(S(=O)(=O)c2cccc3nsnc23)CC1,i
CCc1cc(=O)n(CC(=O)N2CCN(c3ccc(OC)cc3)CC2)c(N2CCOCC2)n1,i
CC1(C)NC(=O)N(CCC(=O)N2CCc3c(nc4cc(-c5ccccc5)[nH]n4c3=O)C2)C1=O,22%[5.79 µM]
c1ccc(OCc2noc(-c3ccc(NC4CCSC4)nc3)n2)cc1 (configuration not stated),10µM*
CN(Cc1nc(-c2ccccc2)cs1)C(=O)COc1ccc(F)cc1F,-12%
CCC(CC)n1c(=O)n(CCCc2cccnc2)c2cc(C(=O)O)cnc21,-9%
Cn1ccc(C(=O)N2CCCC(CCc3ccccc3C(F)(F)F)C2)n1 (configuration not stated),-7%
CCOc1ccc(NC(=O)Cn2cc(C(=O)c3ccccc3)c(=O)c3cc4c(cc32)OCO4)cc1,-1%
CCc1cc(=O)n(CC(=O)Nc2ccccc2OC)c(N2CCOCC2)n1,11µM*
O=C(CCC1CCCN(S(=O)(=O)c2ccccc2)C1)N1CCCCC1 (configuration not stated),i
CCCC1CCN(C(=O)c2coc(COc3ccc4ccc(OC)cc4c3)n2)C1 (configuration not stated),-21%
COCCn1c(C)cc(C(=O)N2[C@H]3CC[C@@H]2c2cnc(-c4ccc(F)cc4)nc2C3)c1C,11µM*
CSc1cccc(NC(=O)NC[C@H]2C[C@@H]3CCN2C[C@@H]3CN2CCN(c3ncccn3)CC2)c1,i
COc1ccc(NC(=O)N[C@H]2CO[C@H]3[C@@H]2OC[C@@H]3n2cc(-c3ccccc3)nn2)cc1,i
COc1cc(NC(=O)c2ccc3c(c2)N(C)C2CCCN2C3=O)cc(OC)c1OC (configuration not stated),i
C=C[C@H]1CN2CC[C@H]1C[C@@H]2CNC(=O)c1ccc(N(C)C)cc1,-5%[44.1 µM]
Cc1ccc(-c2cn3c(n2)CO[C@@H](CNCc2ccc(S(C)(=O)=O)cc2)C3)cc1,i
NC(=O)c1cccc(-c2cc(-c3cccnc3)c3cncn3c2)c1,-4%[44.1 µM]
O=C(C1COc2ccccc2O1)N1CCN(c2cc(-c3ccc(Cl)cc3)[nH]n2)CC1 (configuration not stated),i
CCCn1c(C)cnc1CC1CCN(S(=O)(=O)c2ccc3c(c2)CCC3)C1 (configuration not stated),1µM*
SMILES,Pf Dd2 inh
COc1cccc(CN2CCc3c(cc(C(=O)Nc4cc(OC)cc(OC)c4)n3C)C2)c1,8.9µM*
Cc1ccc(/C=C/c2nc3ccccc3n2S(=O)(=O)c2ccc(Br)cc2)cc1,5.6µM*
COc1cccc(CNc2ncnc3c2CN(C2CCCNCC2)C(=O)CN3C)c1 (configuration not stated),-10%
C=CCC(=O)N1CCCC1C(=O)Nc1ccccc1-c1ccc(OC)cc1 (configuration not stated),-5%
COc1cccc(N2CC(C(=O)NCc3ccc4c(c3)OCO4)NC2=O)c1 (configuration not stated),16%
Cc1nc(-c2cccs2)cc([C@H]2CN3CC[C@H]2C[C@@H]3CNC(=O)c2ccco2)n1,i
CCc1ccccc1NC(=O)Cn1c(=O)n(Cc2ccccc2)c(=O)c2c(C)c(C(=O)N(C)C)sc21,4.5µM*
O=C(N[C@@H]1C[C@H](Cn2cc(C3CC3)nn2)[C@@H](O)[C@H]1O)C1CCOCC1,6%[44.1 µM]
Cc1nc(-c2ccc(N(C)C)cc2)cc([C@H]2CN3CC[C@H]2C[C@@H]3CNC(=O)c2ccccc2)n1,3.2µM*
CC(C)NC(=O)c1coc(COc2ccc3c(c2)C(c2cccc(F)c2)N(C(=O)C2CC2)CC3)n1 (configuration not stated),-23%
CC(C)N1CCN(C(=O)CN2CC3CC(C2)[C@H]2CCCC(=O)N2C3)CC1 (some centres not stated),-4%
O=C(c1ccno1)N1C[C@@H]2OCC(=O)N(Cc3ccc(F)cc3)[C@@H]2C1,-16%[44.1 µM]
CN1CCCCCCN(C(=O)Cc2cccnc2)[C@@H]2CCC[C@@H]2C1=O,11%
CNC(=O)CCn1ncc2cc(OCc3ccccc3-c3ccsc3)ccc21,6.3µM*
COc1ccc(Cn2c(SCc3ccc(C(=O)NC4CCCC4)cc3)nc3ccncc32)cc1,-13%
O=C(NCc1csc(-c2cnccn2)n1)[C@H]1CCC[C@H](O)C1,-11%
Cc1ccc(C)c(-c2cc3c(=O)n(CCNC(=O)c4ccc5ccccc5n4)ccn3n2)c1,i
COC(=O)N1CCC2(C1)N=C(c1ccccn1)C(=O)N2 (configuration not stated),i
C=CCn1cc(-c2c(-c3ccccc3)ncn2CCCC2CCOC2)cn1 (configuration not stated),-6%
NC(=O)c1ccc(-c2cccc3c2CCNC3)s1,-5%
Cc1ccc(C(=O)NC[C@H]2O[C@@H](CC(=O)N3CCN(c4ccc(F)cc4)CC3)[C@H](O)[C@@H]2O)cc1,1%
Cc1nc(-c2ccccc2)cc([C@H]2CN3CC[C@H]2C[C@@H]3CNC(=O)C2CC2)n1,i
Cc1ccc(C)c(N2CCN(C(=O)c3cnn(-c4ccccc4Cl)c3C3CCN(C(=O)OC(C)(C)C)CC3)CC2)c1,3.5µM*
COC[C@@]12CC[C@@H](N3CCOCC3)C[C@H]1CCN(c1nccc(NC(C)C)n1)C2,i
COc1ccc(-n2ncc(C(=O)NCCN3CCOCC3)c2C2CCN(C(=O)OC(C)(C)C)CC2)cc1,-9%
SMILES,Pf Dd2 inh
COc1ccc2c(CNCCc3ccco3)c(C(=O)O)n(Cc3ccccc3)c2c1,-12%
O=[N+]([O-])c1cccc(-c2ncc[nH]2)c1,-12%[76.6 µM]
O=C(c1cnc(N2CCOCC2)nc1)N1CCn2nc(C(O)C3CC3)cc2C1 (configuration not stated),9%
NCCc1ccc(CN2C[C@@H]3CC[C@H](C2)N(Cc2ccccc2)C3)cc1,11µM*
O=C1Nc2ccccc2CC12CCN2Cc1ccc(OC(F)(F)F)cc1 (configuration not stated),-20%
O=C(NCc1nnc2c(-c3nc(C4CC4)no3)cccn12)c1cccc(F)c1,i
CCn1nccc1C(=O)N1CCC(N2C(=O)C(OCC3CC3)C23CCOCC3)CC1 (configuration not stated),-5%
CC1(c2ccccc2)N(Cc2ncccn2)C(=O)OC12CCN(C(=O)Cc1ccc(O)cc1)CC2 (configuration not stated),-19%
CCCN(CCC)CC(O)Cn1cc(/C=C/C(=O)c2ccc(C)cc2)c2ccccc21 (configuration not stated),1.1µM*
COc1ccc(CN2C(=O)[C@@H]3C[C@@H](O)CN3C3(CN(Cc4cccc(OC)c4)C3)C2=O)cc1,i
Cc1nc2cccnc2n1CC1CCCN(S(=O)(=O)c2ccc(CC(C)C)cc2)C1 (configuration not stated),6.3µM*
C[C@H]1[C@@H]2[C@@H](O)C([C@H](C)C(=O)N3CCCC3)CC[C@@]2(C)CC[C@@H]1NC(=O)Cc1ccccc1 (some centres not stated),6%
O[C@H]1[C@H](NCC2CCCC2)[C@@H](c2ccccc2)C[C@H]1O,1.8µM*
C=CCn1cc2c3c(cccc31)[C@H](CC(C)C)N[C@H](C(=O)NCCN1CCOCC1)C2,i
CCc1ccc(-n2c(=O)c3c(C)c(C(=O)N(C)C)sc3n(Cc3cccc(C)c3)c2=O)cc1,31%
CCc1ccc(NC(=O)Cn2nnc(C(=O)NCc3ccc(C)cc3)c2N)cc1,11%
Cc1nc(-c2ccccc2)cc([C@H]2CN3CC[C@H]2C[C@@H]3CNC(=O)c2ccco2)n1,i
